RecA intein inh – blocks M. tuberculosis RecA intein splicing. cell-free RecA intein splicing, fluorescence. inhibition, % (concentration not given with the values). actives 0.75% (n = 290,000); in the data active = inhibition above about 30%
BJeLR viability – kills HRASV12-expressing BJeLR cells | inhibition, % (test concentration not listed) | BJeLR (HRASV12) viability, CellTiter-Glo ATP luminescence, 48 h | AID 1554 | actives 0.17% (n = 300,000); in the data active = inhibition above about 50%
GDH-TPI counter-1 – inhibits GDH-TPI coupling enzymes, artifact for Mtb FBA screen. GDH-TPI coupled enzyme counterscreen, NADH absorbance. inhibition, % at 4.8 µM. actives 1.2% (n = 360,000). AID 588335; in the data active = inhibition above about 30%
FBA Mtb inh – Mtb fructose-bisphosphate aldolase inhibition | P9WQA3 | purified M. tuberculosis FBA, fluorescence read-out | inhibition, % at 1 µM | actives 2.3% (n = 360,000) | AID 588726
Target sequence (P9WQA3 whole entry, looked up): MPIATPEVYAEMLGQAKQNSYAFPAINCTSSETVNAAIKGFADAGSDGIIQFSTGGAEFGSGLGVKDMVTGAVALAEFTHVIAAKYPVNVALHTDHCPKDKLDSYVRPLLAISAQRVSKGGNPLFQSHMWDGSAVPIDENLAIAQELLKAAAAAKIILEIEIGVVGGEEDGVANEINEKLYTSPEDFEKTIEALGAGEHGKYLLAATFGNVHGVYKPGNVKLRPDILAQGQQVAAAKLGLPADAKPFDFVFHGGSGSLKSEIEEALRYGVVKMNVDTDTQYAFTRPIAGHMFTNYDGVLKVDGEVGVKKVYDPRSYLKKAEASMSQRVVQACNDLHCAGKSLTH
PrPC surface inh – cell surface PrPC inhibition, primary TR-FRET screen; AID 720596; TR-FRET read-out; inhibition, % at 13.8 µM; P04156; actives 0.43% (n = 370,000); in the data active = inhibition above about 24%
Mtb FBA confirm – Mtb FBA inhibition, confirmed. shares compounds with FBA Mtb inh. purified M. tuberculosis FBA, fluorescence read-out. inhibition, % at 1 µM. actives 78% (n = 5,600). AID 651616
GDH-TPI counter-2 – inhibits GDH-TPI coupling enzymes, flagging Mtb FBA hits. shares compounds with FBA Mtb inh. GDH-TPI coupled enzyme counterscreen, fluorescence. inhibition, % at 1 µM. actives 81% (n = 5,600); in the data active = inhibition above about 10%
Each line names hits and unclear results; the compound was inactive in the other large screens (follow-up assays come after a bar, where shown). A selection: hits, their analogues and other compounds. The true share with any hit is near 4.2%. Rule as the data show it, unless noted: active = inhibition above about 27%; inactive = the rest.

COc1cccc(NC(=O)CCC(=O)Nc2ccc3nc(N4CCOCC4)cc(C)c3c2)c1	FBA Mtb inh 66 | Mtb FBA confirm 125 | GDH-TPI counter-2 95
COCCOC(=O)CSc1ncccc1-c1nc2cc(C)c(C)cc2[nH]1	FBA Mtb inh 30 | Mtb FBA confirm 191 | GDH-TPI counter-2 156
CC/C(=N/NC(=O)c1ccccc1)c1ccc(OCCN2CCOCC2)cc1	FBA Mtb inh 31.0 | Mtb FBA confirm 90.9 | GDH-TPI counter-2 56.6
COC(=O)[C@]12C[C@H](CC(=O)N3CCCCC3)C(=O)N(Cc3ccco3)C1=C[C@H](COCc1ccccc1)O[C@@H]2C	none (no result: RecA intein inh, BJeLR viability, GDH-TPI counter-1, FBA Mtb inh)
COc1ccc(-c2sc3ccc(N4CCOCC4)cc3c2C#CC(C)(C)O)cc1	none (no result: RecA intein inh, BJeLR viability)
CC1(CCc2ccc3c(c2)OCO3)NC(=O)c2ccccc2N1 (stereo unspecified)	FBA Mtb inh 50 | Mtb FBA confirm 150 | GDH-TPI counter-2 114
Cc1cccc(-c2cccc3c4c([nH]c23)[C@@H]2C[C@H](N(C)C(=O)Nc3ccccc3C)[C@H]([C@H](C)O)C(=O)N2CC4)c1	none (no result: RecA intein inh, BJeLR viability, GDH-TPI counter-1, FBA Mtb inh)
COc1ccc(-c2nc(C#N)c(NCc3cccnc3)o2)cc1OC	FBA Mtb inh 30 | Mtb FBA confirm 53 | GDH-TPI counter-2 39
COc1ccc(C2O[C@@H](C)[C@@H]3C(=O)N4CCc5c([nH]c6ccccc56)[C@@H]4C[C@@H]3N2C)cc1 (stereo partly specified)	none (no result: RecA intein inh, BJeLR viability, GDH-TPI counter-1, FBA Mtb inh)
COCCCNC(=O)C[C@H]1C[C@@]2(C(=O)OC)C(=C[C@H](C3CCCC3)O[C@@H]2C)N(CCC2=CCCCC2)C1=O	none (no result: RecA intein inh, BJeLR viability, GDH-TPI counter-1, FBA Mtb inh)
COc1ccc(-c2cnc3cccnn23)cn1	FBA Mtb inh 29 (no result: RecA intein inh, BJeLR viability) | Mtb FBA confirm inactive | GDH-TPI counter-2 inactive
COC(=O)C[C@@H]1CC[C@H]2[C@@H](COc3ccc(NC(=O)Nc4ccccc4Cl)cc3C(=O)N2C)O1	none (no result: RecA intein inh, BJeLR viability, GDH-TPI counter-1, FBA Mtb inh)
COC(=O)C1CN(Cc2ccc(C)cc2)CCS(=O)(=O)N1Cc1cn(Cc2ccc(OC)cc2)nn1 (stereo unspecified)	none (no result: RecA intein inh, BJeLR viability, GDH-TPI counter-1, FBA Mtb inh)
O=C(c1c[nH]c2ccc(S(=O)(=O)N3CCC4(CC3)OCCO4)cc2c1=O)N1CCC2(CC1)OCCO2	FBA Mtb inh 33.9 | Mtb FBA confirm 46.1 | GDH-TPI counter-2 43.5
COc1ccc([C@H]2OC(=O)C[C@@H]2C(=O)N2CCN(c3ccccc3F)CC2)cc1OC	none (no result: RecA intein inh, BJeLR viability, GDH-TPI counter-1, FBA Mtb inh)
O=c1c2ccccc2nc2c3ccccc3c(NCCO)nn12	FBA Mtb inh 33 | Mtb FBA confirm active | GDH-TPI counter-2 active
COC(=O)[C@H](CC(C)C)N1Cc2nnn(CC3CCCCC3)c2-c2ccccc2S1(=O)=O	none (no result: RecA intein inh, BJeLR viability, GDH-TPI counter-1, FBA Mtb inh)
Nc1c(C(=O)NCc2ccco2)c2nc3ccccc3nc2n1CCc1ccccc1	FBA Mtb inh 72.3 | Mtb FBA confirm 86.8 | GDH-TPI counter-2 72.2
Cc1ccc(-c2nc3ncccn3c2NC(=O)C2CC2)cc1	FBA Mtb inh 63 | Mtb FBA confirm 36 | GDH-TPI counter-2 10
Cc1cccc(C2=NN(c3ccccc3)[C@H](CO)[C@H]2c2ccc(Cl)cc2)c1	FBA Mtb inh 55 (no result: RecA intein inh, BJeLR viability) | Mtb FBA confirm inactive | GDH-TPI counter-2 inactive
CCOc1ccc(-n2c(SCC(=O)Nc3ccc4cn[nH]c4c3)nnc2-c2ccc(C(C)(C)C)cc2)cc1	none (no result: RecA intein inh, BJeLR viability, GDH-TPI counter-1, FBA Mtb inh)
Cn1c(=O)c(C(=O)CSc2ccccc2)c(N)n(Cc2ccccc2)c1=O	none
CCOc1ccc(/C=C2\NC(=S)NC2=O)cc1	none
Cc1nc2ccc(NC(=S)N3CCCC3)cc2nc1C	none
O=c1[nH]cnc2nc(-c3ccccc3)c(-c3ccccc3)nc12	FBA Mtb inh 50 | Mtb FBA confirm inactive | GDH-TPI counter-2 inactive
O=C1[C@@H](C2CC2)[C@@H]2c3ccccc3C=NN2[C@@H]2c3ccccc3C=NN12	none (no result: RecA intein inh, BJeLR viability, GDH-TPI counter-1, FBA Mtb inh)
C(=NN1CCCCCC1)c1ccccc1	none (no result: RecA intein inh, BJeLR viability)
Cn1c(=O)c2cc3ccccc3nc2n(C)c1=O	FBA Mtb inh 35.8 | Mtb FBA confirm 59.0 | GDH-TPI counter-2 51.0
Oc1ccc(Cl)cc1C=Nc1ccc2c3c(cccc13)CC2	FBA Mtb inh 51 | Mtb FBA confirm 35 | GDH-TPI counter-2 19
CCc1cc(=O)oc2cc(C)cc(OC(C)C(=O)NCc3ccccn3)c12 (stereo unspecified)	FBA Mtb inh 50 | Mtb FBA confirm 66 | GDH-TPI counter-2 48
Cc1cc(C=O)c(C)n1-c1ccc(N2CCOCC2)cc1	FBA Mtb inh 54 | Mtb FBA confirm active | GDH-TPI counter-2 active
COc1ccc(-c2nc3nc(N)nn3cc2C)cc1F	FBA Mtb inh 28 | Mtb FBA confirm 82 | GDH-TPI counter-2 70
COc1ccc(-c2nc(C#N)c(NCc3ccc(F)cc3)o2)cc1OC	FBA Mtb inh 103 | Mtb FBA confirm 74 | GDH-TPI counter-2 55
COc1cccc(C(=O)Nc2ccc(-c3nc4ccccc4o3)c(O)c2)c1	GDH-TPI counter-1 33, FBA Mtb inh 43 | Mtb FBA confirm 46 | GDH-TPI counter-2 33
Clc1ccc(-c2cnc3cccnn23)cc1	FBA Mtb inh 51 (no result: RecA intein inh, BJeLR viability) | Mtb FBA confirm active | GDH-TPI counter-2 active
O=C1C2C(c3ccccc3)CC=CC2[C@H](c2ccc(C(F)(F)F)cc2)N1Cc1ccccc1 (stereo partly specified)	none
COc1ccc(-c2cn3cc(Cl)ccc3n2)cc1OC	FBA Mtb inh 57.2 | Mtb FBA confirm 71.9 | GDH-TPI counter-2 46.5
C[C@H]1[C@@H](OC(=O)Nc2cc(Cl)ccc2Cl)CC[C@@]23CCCN2C(=O)CCC[C@@H]13	none (no result: RecA intein inh, BJeLR viability, GDH-TPI counter-1, FBA Mtb inh)
Cc1ccc(-c2nc3ccccn3c2Nc2ccccc2)o1	FBA Mtb inh 108 | Mtb FBA confirm 138 | GDH-TPI counter-2 127
Cc1ccc2nc(-c3cccc(S(=O)(=O)N(C)C)c3)cn2c1	none
CCOC(=O)C1CCCN(C(=O)CCC(=O)Nc2ccc3nc(N4CCOCC4)cc(C)c3c2)C1 (stereo unspecified)	FBA Mtb inh 67 | Mtb FBA confirm 89 | GDH-TPI counter-2 69
Cc1c2ccncc2cc2c1[nH]c1ccccc12	none (no result: RecA intein inh, BJeLR viability)
O=C(NC1CCCCN(Cc2ccc(OC(F)(F)F)cc2)C1=O)c1cccc(F)c1 (stereo unspecified)	none (no result: RecA intein inh, BJeLR viability, GDH-TPI counter-1, FBA Mtb inh)
O=c1oc2c(O)cccc2cc1-c1nc2ccccc2[nH]1	FBA Mtb inh 55 | Mtb FBA confirm 142 | GDH-TPI counter-2 103
CCOc1ccccc1-c1nc2c([nH]1)c(=O)n(C)c(=O)n2C	FBA Mtb inh 39 | Mtb FBA confirm 94 | GDH-TPI counter-2 82
COC(=O)c1ccc(/C=N/NC(=O)c2cccc(F)c2)cc1	none (no result: PrPC surface inh)
CC(C)(C)OC(=O)N[C@@H](Cc1ccccc1)c1nnc(S(=O)(=O)Cc2ccccc2)o1	none (no result: RecA intein inh, BJeLR viability, GDH-TPI counter-1, FBA Mtb inh)
CCCNC(=O)c1oc2ccc3c(c2c1C)C(O)CC(C)(C)O3 (stereo unspecified)	FBA Mtb inh 49 | Mtb FBA confirm inactive | GDH-TPI counter-2 inactive
Cn1cc(CC(=O)Nc2ccc(Nc3cccnc3)cc2)c2ccccc21	none (no result: RecA intein inh, BJeLR viability, GDH-TPI counter-1, FBA Mtb inh)
CCCCNC(=O)CCC(=O)Nc1ccc2nc(N3CCOCC3)cc(C)c2c1	FBA Mtb inh 62 | Mtb FBA confirm inactive | GDH-TPI counter-2 inactive
O=[N+]([O-])c1ccc2c(c1)CO[C@]21O[C@H](CCO)C[C@H](O)[C@H]1O	none (no result: RecA intein inh, BJeLR viability, GDH-TPI counter-1, FBA Mtb inh)

Source: PubChem BioAssay
